Compound activity as filed in PubChem BioAssay.
Pf growth 48h: P. falciparum growth inhibition at 48 hours (one generation). hit rate 5.9% among 310,000. P. falciparum luciferase growth in erythrocytes, 48 h. Potency, µM (titrated, usually from 28.7 µM), without a hit: top-dose activity change, negative = inhibition, most hits filed as inhibitors. AID 504832; also: potency is read from the fitted curve at half-maximal effect; % is scaled to controls: 0 for no effect and ±100 for the full control effect
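A one-generation exposure of luciferase-tagged malaria parasites in RPMI 1640/Albumax erythrocyte culture, 37 C and 5% CO2. Inhibition is inferred from decreased luminescence after adding detection reagent.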
SARS PLP yeast: blocks SARS-CoV papain-like protease in a yeast assay | S. cerevisiae expressing SARS-CoV PLpro, growth rescue | Potency, µM (titrated, usually from 32.9 µM), without a hit: at the top dose activity, positive = growth rescue, actives largely listed as activators | hit rate 0.19% among 330,000 | AID 485353; calls by dose curve; also: potency is read from the fitted curve at half-maximal effect; 0% is about no effect; nearly all actives have a fitted effect of over 55% in size
HCV inhibitor: inhibitors of hepatitis C virus infection; Huh7.5.1 HCVcc-Cre infection, luciferase reporter, 44 h; Potency, µM (highest dose often 41.8 µM), without a hit: at the top dose activity change, negative = inhibition, hits mostly inhibitors; hit rate 3.4% among 340,000; AID 651820; also: potency is read from the fitted curve at half-maximal effect; % is scaled to controls: 0 for no effect and ±100 for the full control effect
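Reporter virus HCVcc-Cre (~0.5 moi) infects cells exposed to compound; seeding density 1,000 cells/well with 4 h settling beforehand. Luminescence, 15 sec read, taken 44 h post-infection following a 15 min RT substrate incubation.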
Sm TGR block: blocks Schistosoma mansoni thioredoxin glutathione reductase | Q962Y6 | Potency, µM (titrated, usually from 114 µM), without a hit: at the highest dose activity change, negative = inhibition, most hits filed as inhibitors | hit rate 3% among 360,000 | purified TGR, DTNB reduction, TNB absorbance 405 nm; also: potency is read from the fitted curve at half-maximal effect; % is scaled to controls: 0 for no effect and ±100 for the full control effect; nearly all actives have a fitted effect of over 60% in size
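Kinetic colorimetric format: TGR-catalysed, NADPH-driven DTNB reduction monitored via TNB absorbance. Enzyme dispensed at 20 nM; compound exposure 15 min at room temperature before reaction start.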
Pf growth 96h: inhibits malaria parasite growth, 96 h; Potency, µM (series often up to 28.7 µM), for the others: at the top dose activity change, negative = inhibition, actives largely listed as inhibitors; AID 504834; hit rate 6.9% among 320,000; P. falciparum luciferase reporter growth, 96 h; also: potency is read from the fitted curve at half-maximal effect; % is scaled to controls: 0 for no effect and ±100 for the full control effect
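Cell-based qHTS: luciferase-tagged P. falciparum in erythrocytes (2% hematocrit, 0.05% parasitemia final) incubated with compounds for 96 hours, 37 C, 5% CO2; luciferase detection reagent then added and luminescence measured.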
HCMV inh: inhibitors of human cytomegalovirus; HFF cells, HCMV-luciferase reporter, 72 h; hits give low values; activity change, negative = inhibition, % at 57.5 µM; hit rate 4.5% among 410,000; AID 1259415; in the data active = activity change below about -60%; inconclusive = no clear call, values can overlap the other calls; inactive = above about -39%; also: % is scaled to controls: 0 for no effect and ±100 for the full control effect
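Two compound doses tested in HFFs infected with HCMV-luciferase, MOI 1 PFU/cell, 72 h at 37C. Lysate luminescence read with OneGlo; data normalized against buffer-only and 10uM Salinomycin inhibitor controls.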
* hit, by the source's call; ? = inconclusive; nt = no result given; ! = not active in a repeat; [ ] = remark or other dose. The list is not random: actives were taken first. Their share in the collection is about 15%. Unless noted, calls follow the shape of the dose curve; as a rule, active = well fitted curve in the direction sought with a large enough effect; inconclusive = small, poorly fitted or top-dose-only effect, or another doubt; inactive = no such curve, though single readings can be large; an effect the other way counts as inactive or inconclusive.

SMILES	Pf growth 48h	SARS PLP yeast	HCV inhibitor	Sm TGR block	Pf growth 96h	HCMV inh
Cc1ccc(Cn2c(CNS(=O)(=O)c3cccc([N+](=O)[O-])c3)nc3cccnc32)cc1	nt	nt	nt	-2.0%	nt	-23.6
O=C([O-])c1ccccc1-[n+]1c(-c2ccccc2)cc(-c2ccccc2)cc1-c1ccccc1	11.7µM*	-1.4%	-8.2%	-0.5%	4.65µM*	?
N=c1n(CCO)c2ccccc2n1Cc1ccc(Cl)cc1	nt	2.5%	-19.2%	16.9%[11.4 µM]	-13.5%	-18.0
CN(C(=O)CSc1nc2ccc(NC(=O)COc3ccc(F)cc3)cc2s1)c1ccccc1	nt	nt	nt	-2.2%	nt	-70.3*
COC(=O)[C@H](Cc1ccccc1)NC(=O)NCCc1ccc(OC)cc1	11.8%	0.3%	23.4%	12.9%	-19.2%	-27.9
CCCCCCNS(=O)(=O)c1ccc(NC(=O)C2CCCO2)cc1 (centres undefined)	-15.2%	-3.2%	?	-10.8%	?	?
O=C1CC(N2CCN(S(=O)(=O)c3ccccc3F)CC2)C(=O)N1c1ccccc1Cl (centres undefined)	?	2.9%	11.7%	?	8.2%	-9.1
C[C@@H](CN1C2=NC[C@H](Cc3ccccc3)N2C[C@H]1Cc1ccc(O)cc1)NC(=O)CCC1CCCCC1	?	0.1%	7.6%	?	14.7µM*	-2.8
COc1ccc(C2CC(=O)C(C=NCCO)=C(O)C2)cc1 (centres undefined)	70.8%	-1.6%	9.1%	3.0%	33.6%	22.0
CCN(CC)c1cc2c(cc1F)c(=O)c(S(=O)(=O)c1ccccc1)cn2C	nt	nt	nt	7.8%	nt	?
CC1CCN(S(=O)(=O)c2ccc3nc(Nc4ccc(C#N)cc4)ccc3c2)CC1	nt	nt	nt	1.2%	nt	?
CC(C)C(CC(=O)NCc1ccco1)c1ccco1 (centres undefined)	0.0%	0.5%	14.6%	22.4µM*	-2.2%	7.4
COc1ccc2cc(/C=C/C(=O)N3CCN(CC(=O)N4CCCCCC4)CC3)ccc2c1	6.57µM*	0.2%	?	-12.9%	?	nt
CCCCCCCn1c(=O)c(C(=O)Nc2cnccn2)c(O)c2ccccc21	?	4.0%	?	2.4%	?	-61.9*
O=C(Nc1ccncc1)c1cccn(Cc2ccccc2)c1=O	13.0%	-7.4%	8.91µM*	?	?	-74.7*
CCC[N+]12CCC(CC1)C(C(O)(c1ccccc1)c1ccccc1)C2 (centres undefined)	?	1.4%	-5.8%	13.7%	5.22µM*	-10.4
COc1ccc(C2c3c(-c4ccccc4O)n[nH]c3C(=O)N2CCc2ccccc2)cc1 (centres undefined)	nt	nt	nt	7.4%	nt	-67.2*
CCOC(=O)c1cc(NC(=O)c2cnccn2)cc(C(=O)OCC)c1	30.5%	-3.7%	3.9%	-0.4%	25.6%	-92.5*
Cc1ccc(Oc2nc(-c3ccccc3)ncc2S(C)(=O)=O)cc1	5.7%	-1.4%	3.4%	4.9%	-4.6%	2.2
COc1ccc(Oc2nc(-c3ccccn3)ncc2OC)cc1	0.0%	11.2%	?	21.9%	?	-24.7
COc1cccc(C(=O)N2CCOCC2)c1	3.6%	0.1%	-9.6%	-8.2%	?	-22.2
O=C(Cc1ccccc1)N1CC(=O)N2[C@@H](CO)[C@@H](c3ccc(Br)cc3)[C@@H]2C1	nt	nt	nt	nt	nt	0.7
Cn1c(CC(=O)Nc2ccccc2F)nnc1SCC(=O)N1CCOCC1	33.3%	?	12.4%	0.0%	-8.8%	20.0
COc1ccc(OC)c(CNn2c(-c3ccccc3F)nc3ccccc3c2=O)c1	?	-7.7%	-16.8%	0.9%	-8.9%	?
COc1cnc(-c2ccccn2)nc1N(C)C	4.15µM*	-8.7%	?	-2.6%	2.33µM*	-98.8*
SMILES	Pf growth 48h	SARS PLP yeast	HCV inhibitor	Sm TGR block	Pf growth 96h	HCMV inh
O=C(N/N=C/c1ccc(-c2cccc(C(F)(F)F)c2)o1)c1ccccc1Br	0.5%	-7.9%	?	-0.7%	70.9%	-62.0*
CC(NC(=O)c1ccc(NC(=O)CC2SC(N3CCCC3)=NC2=O)cc1)c1ccc(F)cc1 (centres undefined)	?	1.6%	-3.1%	-6.1%	?	74.5
CCOc1ccc2c(c1)C(c1ccc(C)o1)=NNC(c1ccncc1)=N2	1.47µM*	-5.8%	?	0.0%	3.1%	5.3
COc1ccc(N2CCN(S(=O)(=O)c3c(C)nc4sc(C)cn4c3=O)CC2)cc1	nt	nt	nt	10.8%	nt	8.4
Cc1ccc(OCC(O)Cn2c(=N)n(Cc3ccccc3)c3ccccc32)cc1 (centres undefined)	nt	-3.1%	?	-10.2%	3.7µM*	-74.2*
COc1ccc(C(=O)Nc2ccc3nc(SCC(=O)N(C)c4ccccc4)sc3c2)cc1	nt	nt	nt	16.4%	nt	-74.1*
Cc1cccc(CNC(=O)c2ccc(N3Cc4ccccc4Oc4ncccc43)s2)c1	nt	nt	nt	-0.2%	nt	-3.3
COc1ccc(Cl)cc1C(=O)NC(=S)Nc1ccccc1N1CCOCC1	?	1.9%	-7.2%	-1.9%	?	23.6
COc1cccc(C(=O)Nc2nnc(-c3ccc(OC)cc3OC)s2)c1	11.8%	-2.2%	10µM*	-1.5%	15.6%	?
CCN(CC)c1ccc(NC(=O)COc2ccc(C#N)cc2)cc1S(=O)(=O)Nc1ccc(OC)cc1	?	13.6%	?	-6.0%	10.4µM*	40.0
CCN1Cc2cc(OC)ccc2-c2ccccc2S1(=O)=O	nt	?	-1.3%	nt	nt	-11.7
Cc1cccc(N2CCN(CC(=O)NCc3ccccc3)CC2)c1C	7.6%	1.6%	-18.2%	6.2%	?	41.9
COc1cc(OC)c(NC(=O)/C=C/C(=O)O)cc1Cl	?	-0.7%	5.1%	50.1µM*	?	18.1
O=C(CCl)N1N=C(c2cccs2)CC1c1ccco1 (centres undefined)	?	-1.3%	?	2.51µM*	0.9%	-97.4*
COC(=O)C1=C(c2ccc(F)cc2F)C[C@@H]2CC[C@H]1N2C(=O)NCc1ccc2c(c1)OCO2	?	-1.1%	-19.7%	-2.2%	?	14.4
O=C(CCCN1C(=O)c2cccc3cccc(c23)C1=O)N1CCN(c2ncccn2)CC1	?	-0.1%	-22.0%	nt	?	-66.2*
Cc1cc(C=O)c(C)n1-c1ccc(N2CCOCC2)c([N+](=O)[O-])c1	-10.8%	-1.1%	11.1%	-0.7%	4.9%	-4.9
COc1ccccc1NC(=O)Cn1c(C)cc(C)c(C#N)c1=O	nt	nt	nt	9.5%	nt	12.7
CCOc1ccccc1C(=O)Nc1cc2c(cc1N1CCOCC1)n(C)c(=O)n2C	nt	nt	nt	-7.7%	nt	-111.7*
